Results from the supplement of paper PMC5407854, “Inhibitor of ppGalNAc-T3-mediated O-glycosylation blocks cancer cell invasiveness and lowers FGF23 levels” (eLife, 2017).
Over roughly 1,700 compounds, “T2 sensor activation Q score (MG/GFP ratio z-score vs DMSO controls)” has its median near 0.3; the highest 2% begin near 1.9. What follows is part of a selection rich in the highest values, with near analogues and random picks from the rest.

These compounds were tested on ppGalNAc-T2 sensor (assay: T2 sensor activation Q score (MG/GFP ratio z-score vs DMSO controls) (SD units); higher = more sensor activation (inhibition of ppGalNAc-T2 glycosylation)). Conditions: HEK293 sensor cells; 10 µM; 6 h.
Method: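 Cells were treated with compound at 10 uM for 6 h, then MG/GFP ratio was read by flow cytometry (10,000 cells per well, duplicate wells). Q = (R - R_neg)/SD_neg relative to DMSO vehicle controls; the signal rises when the glycosyltransferase is inhibited.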

| SMILES | T2 sensor activation Q score |
| --- | --- |
| OCC1CN1C1CCCCC1 (stereo not given) | 2.1 |
| CC1CC(C)OP(=O)(OCCC#N)O1 (stereo not given) | 0.35 |
| COc1ccc2c(c1)C13CCN(C)C(C2)C1CCC1(C3)OCCO1 (stereo not given) | 2 |
| NN=C1C(Cl)=C(Cl)C(Cl)=C1Cl | -0.35 |
| C=CCN1CCC23c4c5ccc(O)c4OC2C(=O)CCC3(O)C1C5 (stereo not given) | 2.2 |
| C=Cc1cc(OC)c2c(c1)c(=O)oc1c2cc(OC)c2c(O)ccc(C3OC(C)C(O)C(C)(O)C3O)c21 (stereo not given) | -0.15 |
| O=P(Oc1ccccc1)(Oc1ccccc1)c1ccccc1 | -3.1 |
| COC[C@H]1OC(=O)c2coc3c2[C@@]1(C)C1=C(C3=O)[C@@H]2CCC(=O)[C@@]2(C)C[C@H]1OC(C)=O | 2.1 |
| CN1CCN(c2ccc([N+](=O)[O-])c3no[n+]([O-])c23)CC1 | 0.1 |
| O=C1CCC2(O)[C@@H]3Cc4ccc(O)c5c4[C@]2(CCN3Cc2ccoc2)C1O5 (stereo not given in full) | 0.3 |
| NCCCNCCSP(=O)(O)O | -0.45 |
| COc1ccc2c(c1O)[C@]13CCN(C)[C@H](C2)[C@@H]1CCC(=O)C3 | -0.1 |
| Cn1cnc([N+](=O)[O-])c1N=C(N)N | 2.2 |
| O=C1C[C@@H]2OCC=C3C[N+]4([O-])CC[C@]56c7ccccc7N1[C@H]5[C@H]2[C@H]3C[C@@H]64 (stereo not given in full) | 1.95 |
| O=C1N(c2nncs2)CCN1[N+](=O)[O-] | 1.2 |
| COc1cc2c(cc1O)C[C@H]1c3c(cc(O)c(OC)c3-2)CCN1C | 0.75 |
| CCCC(=O)N(C)C1=Nc2ccc(Cl)cc2C(c2ccccc2)=[N+]([O-])C1 | 0 |
| c1cc(C2N3CCCN2CC3)ccn1 (stereo not given) | -0.3 |

| SMILES | T2 sensor activation Q score |
| --- | --- |
| Cc1c(C(=O)c2ccccc2)c2ccccc2n1C | 1.75 |
| CC12CCC3c4ccc(OC(=O)N(CCCl)CCCl)cc4CCC3C1CCC2O (stereo not given) | -0.35 |
| CC12CCC3C(CC=C4CC(O)CCC43C)C1C/C(=C\N1CCCC1)C2=O (stereo not given) | 0.15 |
| Cc1c(CCN)ccc2c1[nH]c1ccccc12 | 0.7 |
| Cc1ccccc1-n1c(C=Cc2ccccn2)nc2ccccc2c1=O | -1 |
| CCC(N)Cc1c[nH]c2ccccc12 (stereo not given) | 1.2 |
| O=C1/C(=C\c2ccccc2)C2OCC=C3CN4CCC56c7ccccc7N1C5C2C3CC46 (stereo not given) | 0.15 |
| CCC(C)c1cnc(CC(C)C)c(=O)n1O (stereo not given) | -0.75 |
| CN1CCC(c2c[nH]c3ccccc23)C1 (stereo not given) | 0.5 |
| CN1CCN(c2nc(N)c(Br)c(Cl)n2)CC1 | 0.8 |
| CC12CCC3C(CCC4Cc5[nH]c6ccccc6c5CC43C)C1CCC2O (stereo not given) | 0.65 |
| O=C1N[C@H]2[C@H](O)[C@H](O)[C@@H](O)[C@H](O)[C@@H]2c2cc3c(c(O)c21)OCO3 | 2.6 |
| Cn1cnc([N+](=O)[O-])c1Sc1n[nH]c(N)n1 | 1.8 |
| CC(Cc1ccccc1)NC(N)=O (stereo not given) | 1.8 |
| Cc1ncc([N+](=O)[O-])n1CCOC(N)=O | -0.85 |
| CC(C)CC(NC=O)C(=O)O.COc1cc2c(cc1OC)C13CCN4CC5=CCOC6CC(=O)N2C1C6C5CC43 (stereo not given) | 1.3 |
| COc1ccc(CCNC2(C#N)CCCCC2)cc1OC | -0.65 |
